Reference: PubChem BioAssay (Tox21)
Results filed as inconclusive are left out. Active and inactive are the calls of the source. Calls follow the shape of the dose curve; as a rule, active = well fitted curve in the direction sought with a large enough effect in the repeat runs; inconclusive = weak or mixed curves; inactive = no such curve, though single readings can be large; an effect the other way counts as inactive or inconclusive.

How the values were obtained:
[1] = Human pregnane X receptor (PXR) small molecule agonists, qHTS cell viability counter screen (AID 1346977); also: nearly all actives have a fitted effect of over 50% in size
Summary of the method: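 PXR-Luc HepG2, 2,000 cells/well, 5% charcoal-stripped FBS; 5hr settle; cpd 24hr, 37C/5% CO2; CellTiter-Fluor at 23hr, read 1hr later (fluorescence).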

[2] = Caspase-3/7 induction in HepG2 cells by small molecules, qHTS assay (AID 1346978); also: nearly all actives have a fitted effect of over 15% in size
Summary of the method: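 Wild-type HepG2 cells (2,000/well) were settled 5 h at 37 C, 5% CO2, then exposed to compounds in DMSO for 17 h. Caspase-3/7 activity was read by luminescence 30 min after adding Caspase-Glo 3/7 reagent at room temperature.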

[3] = Caspase-3/7 induction in CHO-K1 cells by small molecules, qHTS cell viability counter screen (AID 1346979); also: nearly all actives have a fitted effect of over 35% in size
Summary of the method: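 Cells (CHO-K1, wild type) are plated at 1,500 per well and incubated 5hr. Test compounds in DMSO are then pinned in, followed by 16hr at 37C and 5% CO2. Viability is read by CellTiter-Fluor fluorescence after 1hr.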

[4] = Caspase-3/7 induction in CHO-K1 cells by small molecules, qHTS assay (AID 1346980); also: nearly all actives have a fitted effect of over 15% in size
Summary of the method: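 Wild-type cells were seeded at 1,500 per well and settled 5 hr at 37 C, 5% CO2, then exposed to DMSO-dissolved compounds for 17 hr. Caspase-Glo 3/7 reagent was added, and luminescence was read after 30min at room temperature.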

[5] = Caspase-3/7 induction in HepG2 cells by small molecules, qHTS cell viability counter screen (AID 1346981); also: series mostly up to about 92 µM; nearly all actives have a fitted effect of over 30% in size
Summary of the method: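 Viability determined by CellTiter-Fluor fluorescence in HepG2 wells also used for the luminescent Caspase-Glo 3/7 read. Compounds were present for 16 hr at 37 C, 5% CO2 before reagent addition.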

[6] = molecular target: Nuclear receptor subfamily 1 group I member 2 (Homo sapiens) (UniProt O75469); assay: Human pregnane X receptor (PXR) small molecule agonists, qHTS assay (AID 1346982); also: nearly all actives have a fitted effect of over 35% in size
Summary of the method: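 Compound-induced hPXR transactivation of a CYP3A4 luciferase reporter was scored in HepG2 PXR-Luc cells over 24 hr at 37 C, 5% CO2, by luminescence.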

[7] = molecular target: Cytochrome P450 2D6 (Homo sapiens) (UniProt P10635); assay: Cytochrome P450 Family 2 Subfamily D Member 6 (CYP2D6) small molecule antagonists: luciferase reporter qHTS assay (AID 1671196); also: series mostly up to about 120 µM; nearly all actives have a fitted effect of over 50% in size
Summary of the method: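 Each well received CYP2D6 with its proluciferin substrate and chemical, sat 10 min, then got NADPH regeneration solution for 1 h at room temperature. Luminescence in RLU served as the activity measure.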

Measured: Potency

Chain of Nuclear receptor subfamily 1 group I member 2 (Homo sapiens) (O75469 whole entry, looked up): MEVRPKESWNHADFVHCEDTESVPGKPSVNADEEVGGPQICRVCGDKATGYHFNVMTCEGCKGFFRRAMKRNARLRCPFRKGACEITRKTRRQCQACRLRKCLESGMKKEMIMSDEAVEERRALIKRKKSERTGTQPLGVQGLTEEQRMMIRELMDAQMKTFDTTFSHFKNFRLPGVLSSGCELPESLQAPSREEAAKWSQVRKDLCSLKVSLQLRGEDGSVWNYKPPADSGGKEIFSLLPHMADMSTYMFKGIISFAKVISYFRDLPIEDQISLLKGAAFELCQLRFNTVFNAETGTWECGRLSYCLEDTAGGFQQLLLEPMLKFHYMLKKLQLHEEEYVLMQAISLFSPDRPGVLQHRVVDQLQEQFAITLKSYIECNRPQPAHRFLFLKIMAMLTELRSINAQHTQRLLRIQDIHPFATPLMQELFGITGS
Chain of Cytochrome P450 2D6 (Homo sapiens) (P10635 whole entry, looked up): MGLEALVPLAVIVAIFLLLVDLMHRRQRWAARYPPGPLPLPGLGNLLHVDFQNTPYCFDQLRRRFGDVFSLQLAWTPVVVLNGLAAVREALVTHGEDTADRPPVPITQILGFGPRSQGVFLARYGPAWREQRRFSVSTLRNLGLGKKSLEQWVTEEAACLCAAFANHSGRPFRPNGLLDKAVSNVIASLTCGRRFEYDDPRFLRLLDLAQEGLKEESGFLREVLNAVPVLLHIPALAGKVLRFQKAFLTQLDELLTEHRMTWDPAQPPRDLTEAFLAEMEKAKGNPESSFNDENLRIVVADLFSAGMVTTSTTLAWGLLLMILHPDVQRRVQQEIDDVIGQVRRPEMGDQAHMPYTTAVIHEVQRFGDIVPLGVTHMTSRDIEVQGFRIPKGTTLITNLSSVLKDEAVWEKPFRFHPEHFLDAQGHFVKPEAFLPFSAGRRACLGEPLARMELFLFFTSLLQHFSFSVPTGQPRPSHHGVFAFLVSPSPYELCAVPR

CCc1cc(S(=O)(=O)O)c2cc(C(C)C)cccc1-2
inactive: all assays above

CN(C)C(=O)Nc1ccccc1
inactive: all assays above

COc1ccc(COC=O)cc1
inactive: all assays above

OC[C@H]1O[C@@H]2O[C@H]3[C@H](O)[C@@H](O)[C@@H](O[C@H]4[C@H](O)[C@@H](O)[C@@H](O[C@H]5[C@H](O)[C@@H](O)[C@@H](O[C@H]6[C@H](O)[C@@H](O)[C@@H](O[C@H]7[C@H](O)[C@@H](O)[C@@H](O[C@H]8[C@H](O)[C@@H](O)[C@@H](O[C@H]9[C@H](O)[C@@H](O)[C@@H](O[C@H]1[C@H](O)[C@H]2O)O[C@@H]9CO)O[C@@H]8CO)O[C@@H]7CO)O[C@@H]6CO)O[C@@H]5CO)O[C@@H]4CO)O[C@@H]3CO
inactive: all assays above

CCCCCCOC(=O)c1ccccc1O
inactive: all assays above

COC(=O)c1ccc(C(=O)OC)c(C(=O)OC)c1
inactive: all assays above

C1COCCO1
inactive: all assays above

CC(C)=CC(=O)O
inactive: all assays above

CCO[Si](CCCN=C=O)(OCC)OCC
inactive: all assays above

NCCN1CCNC1=O
inactive: all assays above

Nc1ccn(C2CO[C@H](CO)O2)c(=O)n1 (stereo not given in full)
inactive: all assays above

Cc1ccc(Nc2ccc(O)c3c2C(=O)c2ccccc2C3=O)cc1
inactive: all assays above

CC(C)c1cccc(C(C)C)c1N
inactive: all assays above

CCC(C)OC(=O)N1CCCCC1CCO (stereo not given)
inactive: all assays above

Cn1cnc2c(=O)[nH]c(N)nc21
inactive: all assays above
